Vaccinia Venus: vaccinia inhibition (Venus reporter). Potency, µM (top dose mostly 36.5 µM), for the others: top-dose activity change, negative = inhibition, most hits filed as inhibitors. actives 0.46% (n = 330,000). AID 720580. Vaccinia virus Venus reporter expression, fluorescence; calls by dose curve; tested in A549 cells; note: potency is the fitted concentration of half-maximal effect; nearly all actives have a fitted effect of over 30% in size
FMDV inh: blocks foot and mouth disease virus | FMDV antiviral cell-based qHTS | Potency, µM (doses to about 57.9 µM), without a hit: at the top dose activity change, negative = inhibition, usual class: inhibitors | actives 1.2% (n = 410,000); calls by dose curve; tested in HEK293T cells; note: read-out not given here; potency is the fitted concentration of half-maximal effect; nearly all actives have a fitted effect of over 45% in size
Vaccinia mCherry: vaccinia inhibition (mCherry reporter) | Vaccinia virus mCherry reporter infection, fluorescence | Potency, µM (titrated, usually from 36.5 µM), inactives show top-dose activity change, negative = inhibition, hits mostly inhibitors | AID 720579 | actives 0.63% (n = 310,000); calls by dose curve; tested in A549 cells; note: potency is the fitted concentration of half-maximal effect; nearly all actives have a fitted effect of over 35% in size
HCMV antiviral: blocks human cytomegalovirus replication. HFF cells, HCMV-luciferase reporter, 72 h; stronger effect = lower value. activity change, negative = inhibition, % at 57.5 µM. actives 4.5% (n = 410,000); in the data active = activity change below about -60%; inconclusive = no clear call, values can overlap the other calls; inactive = above about -39%
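Luciferase read-out from HCMV-luciferase-infected HFFs (MOI 1 PFU/cell) 72 h post infection at 37C; compounds added after 16 h cell attachment; activity normalized between buffer-only basal and Salinomycin (10uM) inhibitor controls.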
HCV inh: inhibitors of hepatitis C virus infection. Huh7.5.1 HCVcc-Cre infection, luciferase reporter, 44 h. Potency, µM (doses to about 41.8 µM), inactives show at the top dose activity change, negative = inhibition, most hits filed as inhibitors. actives 3.4% (n = 340,000). AID 651820; active = well fitted inhibition curve with a large enough effect; inconclusive = small, poorly fitted or top-dose-only effect, or another doubt; inactive = no such curve, though single readings can be large or run the other way; note: potency is the fitted concentration of half-maximal effect
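Infectious HCVcc-Cre (~0.5 moi) was added to cells just after compound, with cells seeded 4 h earlier at 1,000 per well. Luciferase activity after 44 h culture reported infection; substrate was incubated 15 min at room temperature before reading.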
The depositor's hits bear a star; i = inactive; ? = inconclusive; . = not tested or not shown; [ ] = another dose, or the depositor's remark. Shown are actives, neighbours in structure and some others; about 7.3% of the full set was active somewhere. % is set by controls: 0 for no effect and ±100 for the full control effect.

SMILES	Vaccinia Venus	FMDV inh	Vaccinia mCherry	HCMV antiviral	HCV inh
COc1ccc(OC)c(-c2csc(-c3c(N)c(C(=O)c4ccc(Cl)cc4)n4ccccc34)n2)c1	1%	-8%	-6%	-10	.
CC(=O)Nc1ccc(S(=O)(=O)Oc2ccc(C(=S)N3CCCCC3)cc2)cc1	-24%	?	?	?	?
Nc1nonc1-n1nnc(C(=O)N/N=C/c2cc(Br)cs2)c1-c1ccccc1	-21%	-22%	-28%	-69*	-11%
CCN1CCN(c2cc(C)c3cc(NC(=O)/C=C/c4cccc(Cl)c4)ccc3n2)CC1	?	-7%	11µM*	-101*	.
CC(C)(C)c1ccc(O)c(N=Cc2c(O)ccc3ccccc23)c1	-26%	-24%	?	-92*	?
Cc1cc(-c2ccc(C(C)C)c(S(=O)(=O)N3CCOc4ccccc43)c2)on1	-4%	?	-15%	-64*	?
Cn1c(Sc2nc3ccccc3n2C)nc2ccccc21	.	-13%	.	-95*	-8%
O=C(Cc1ccc([N+](=O)[O-])cc1)N/N=C/c1ccc([N+](=O)[O-])o1	11µM*	-13%	10µM*	-18	14µM*
O=C(Nc1cccc(S(=O)(=O)N2CCOCC2)c1)c1ccc2c(=O)n3c(nc2c1)CCCCC3	?	?	?	-84*	7.1µM*
O=c1cc(-c2ccccc2)n2c(SCc3ccc([N+](=O)[O-])cc3)nnc2[nH]1	-13%	23%	?	-1	.
Cc1ccc(-c2nnc(-c3ccccc3)c(-c3ccccc3)n2)cc1	-7%	-5%	i	?	-6%
Cc1ccc(-c2ccnc(-n3ncc(C(=O)NC[C@@H]4CCCN5CCCC[C@H]45)c3C3CC3)n2)o1	-9%	-11%	i	.	.
Cc1cccc(CN2CCc3nc(N4CCN(c5ccccn5)CC4)ncc3C2)c1	?	14µM*	?	?	.
COc1ccc(N2C(=O)CSC23C(=O)N(CC(=O)NC2CCCCC2)c2ccccc23)cc1 (stereo unspecified)	-8%	-3%	i	3	.
Cc1ccc(OCCC(=O)OCC(=O)c2ccc3c(c2)NC(=O)CO3)cc1	.	-5%	.	-22	10%
CC(=O)N1c2ccc(S(=O)(=O)NCC3CCC(C(=O)N4CC(C)CC(C)C4)CC3)cc2CC1C (stereo unspecified)	.	-14%	.	-28	14µM*
CCc1nn(CC(=O)NCCCOC)c(=O)c2cc3occc3n12	-2%	-11%	-7%	2	.
COc1ccc(C(=O)N/C(=C/c2cccs2)c2nc3ccccc3[nH]2)cc1OC	-15%	-12%	0%	-21	0%
COc1ccc(C)cc1NC(=O)NC(C)c1c(-n2cccc2)sc(C)c1C (stereo unspecified)	-23%	-16%	-18%	-31	.
CCOC(=O)c1cnc2c(C)cccc2c1NCc1ccco1	-6%	.	i	-39	11µM*
Cc1nc2cc(NS(=O)(=O)c3c(C)c(C)cc(C)c3C)ccc2s1	?	-22%	?	-82*	2.8µM*
CC(=O)C1=C(c2ccc(Cl)c(Cl)c2)N(C(C)=O)n2cnnc2S1	-26%[7.34 µM]	?	?	-99*	.
C=CCc1ccccc1OCC(O)CN1CCN(c2ccccc2F)CC1 (stereo unspecified)	-47%	?	.	21	-4%
O=C(O)c1ccc(-n2c(=O)c3ccccc3c3ccccc3c2=O)cc1	-14%	35µM*	-1%	-26	8%
COc1cc(S(=O)(=O)Nc2ccncc2)ccc1F	4%	6%	-12%	-38	1%
SMILES	Vaccinia Venus	FMDV inh	Vaccinia mCherry	HCMV antiviral	HCV inh
Nc1c(N(Cc2ccccc2)C(=O)COc2cccc(Cl)c2)c(=O)[nH]c(=O)n1Cc1ccccc1	-6%	?	-17%	-78*	?
Cc1cccc(-n2c(SCC(=O)Nc3ccccc3C)nc3c(oc4ccccc43)c2=O)c1	-12%	-7%	-11%	?	.
COc1cc(S(=O)(=O)NCc2ccncc2)c(OC)cc1C	0%	15%	11%	-31	-15%
CCCSc1nsc(NC(=O)Nc2ccc(F)cc2F)n1	.	7%	.	-101*	10µM*
Cc1ccc2cc(C=C(C#N)C#N)c(Cl)nc2c1	24%	32µM*	-19%	31	?
N=c1c2c(-c3ccccc3)c(-c3ccccc3)n(Cc3ccco3)c2ncn1CCO	?	?	-27%	-5	13µM*
COC(=O)c1cccc(N2C(=O)C[C@](Sc3ccc(OC)cc3)(C(=O)N3CCCC3)[C@H]2c2ccc(OC)cc2)c1	.	.	.	-14	.
CCCN(CC(=O)Nc1ccccc1C)C(=O)C1CC(=O)N(c2ccccc2OCC)C1 (stereo unspecified)	-6%	1%	-8%	-29	15%

Assay outcomes deposited in PubChem by National Center for Advancing Translational Sciences (NCATS).
